The whole screen tested about 350,000 compounds, of which about 6,000 (1.7%) were called active. Inconclusive results (about 5%) are left out. This excerpt belongs to a sample that is enriched for actives. Values without a mark were called inactive. Rule as the data show it: active = CPE inhibition above about 20% (passing the limit was not always enough); inconclusive = no clear call, values can overlap the other calls; tested in BHK-21 cells.
Test: protection of cells from dengue 2 killing – plate reader, single concentration, primary screen (AID 651640);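 also: 0% = median of neutral control wells and 100% = median of positive control wells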
Conditions: DENV2-infected cells, cytopathic effect rescue, at 9.99 µM, hits give high values

Compound	CPE inhibition
COc1ccccc1NC(=O)N1CC(=O)N2[C@H](CO)[C@H](c3ccc(C#Cc4ccccc4)cc3)[C@H]2C1	8.69%
Cc1ccc(S(=O)(=O)N(C)C[C@H]2Oc3c(NS(=O)(=O)c4cccs4)cccc3C(=O)N([C@@H](C)CO)C[C@@H]2C)cc1	-0.283%
CN1C(=O)c2cc(NC(=O)C3CCOCC3)ccc2OC[C@@H]2O[C@@H](CC(=O)NCC3CC3)CC[C@@H]21	-9.75%
O=C(C[C@H]1CC[C@H]2[C@@H](COC[C@H](O)CN2C(=O)Nc2ccc(Cl)cc2)O1)NCC1CC1	85.5% (active)
C[C@@H]1CN([C@H](C)CO)C(=O)c2cccc(NC(=O)CCCCCC(=O)Nc3ccccc3N)c2O[C@H]1CN(C)Cc1ccc(Oc2ccccc2)cc1	-13.3%
Cc1ccc(S(=O)(=O)N(C)C[C@@H]2Oc3ccc(NC(=O)NC4CCCCC4)cc3C(=O)N([C@@H](C)CO)C[C@H]2C)cc1	23.4% (active)
Cc1cccc(-c2ccc([C@H]3[C@H](CO)N4CCCCN(S(=O)(=O)c5cn(C)cn5)C[C@@H]34)cc2)c1	-11.9%
C[C@@H]1CCCCO[C@@H](CN(C)Cc2ccc(C(=O)O)cc2)[C@H](C)CN([C@H](C)CO)C(=O)c2cc(NC(=O)Nc3ccc(F)cc3)ccc2O1	4.69%
CC(C)C(=O)Nc1ccc2c(c1)C(=O)N(C)[C@@H]1CC[C@@H](CC(=O)NCCc3ccccc3)O[C@H]1CO2	19%
N#C[C@@H]1[C@H](c2ccc(C#Cc3cccc(F)c3)cc2)[C@@H](CO)N1C(=O)C1CCCC1	3.79%
C[C@@H]1CN([C@H](C)CO)C(=O)c2cc(NC(=O)Nc3ccc(F)cc3)ccc2O[C@@H](C)CCCCO[C@H]1CN(C)Cc1ccc(Cl)c(Cl)c1	-2.33%
C[C@@H]1CN([C@@H](C)CO)C(=O)c2cc(NC(=O)C3CCCCC3)ccc2O[C@@H](C)CCCCO[C@@H]1CN(C)C(=O)Nc1ccccc1	-1.11%
COC(=O)[C@]1(Cc2ccccc2)NC=C(C(=O)c2ccccc2)[C@@H]1c1cccc(OC)c1	-11.9%
C[C@@H]1CN([C@H](C)CO)S(=O)(=O)c2ccc(C#CCC3CCCC3)cc2O[C@H]1CN(C)C(=O)CC1CC1	9.35%
C[C@H]1CCCCO[C@@H](CN(C)Cc2ccc3c(c2)OCO3)[C@@H](C)CN([C@@H](C)CO)C(=O)c2cc(NC(=O)Nc3ccc(F)cc3)ccc2O1	23% (active)
CN(C)CCCNC(=O)C[C@@H]1C=C[C@H](NC(=O)c2ccccc2F)[C@H](CO)O1	-4.33%
C[C@@H]1CN([C@@H](C)CO)C(=O)c2cc(-c3cncnc3)cnc2O[C@@H]1CN(C)C(=O)c1ccccc1F	16.7%
O=C(NC[C@H]1CC[C@@H]2[C@@H](CN2S(=O)(=O)c2ccccc2F)O1)C1CCCCC1	-10.6%
COc1ccc(/C=C/C(=O)OCC(=O)NCc2cccs2)cc1OC	-0.984%
COc1cccc(-c2ccc3n(c2=O)C[C@@H]2[C@@H](CO)[C@H](C(=O)NC4CCC4)[C@H]3N2C)c1	-5.73%
CC(=O)c1c(N2CCN(c3ccc(F)cc3)CC2)nc(=S)n(-c2ccccc2)c1C	46.2% (active)

Compound	CPE inhibition
O=C(C[C@H]1CC[C@H](NC(=O)C2CCC2)[C@@H](CO)O1)Nc1nccs1	0.802%
O=C(Cc1ccccn1)N[C@@H]1CC[C@H](CCn2cc(-c3ccc(F)cc3)nn2)O[C@@H]1CO	-1.64%
COC(=O)[C@]12CCCCC=C1N(Cc1ccc3c(c1)OCO3)C(=O)[C@H](CC(=O)NCc1cccs1)C2	-4.45%
CN1CCN(C(=O)C[C@@H]2CC[C@@H]3[C@@H](COc4ccc(NC(=O)c5ccc(F)c(F)c5)cc4C(=O)N3C)O2)CC1	-5.7%
COc1ccccc1S(=O)(=O)N[C@H]1CC[C@@H](CC(=O)NCc2cc(F)cc(F)c2)O[C@H]1CO	-1.83%
CCCN1C[C@@H](C)[C@@H](OC)CN(C)C(=O)c2ccc(NS(C)(=O)=O)cc2OC[C@@H]1C	-1.47%
COc1ccccc1-c1sc2ccccc2c1C#CC1(O)CCCCC1	-3.75%
CCCc1cn(CC[C@@H]2CC[C@@H](NS(=O)(=O)c3ccccc3Cl)[C@@H](CO)O2)nn1	-1.78%
CN(C)CC(=O)N[C@@H]1CC[C@@H](CCn2cc(C3CC3)nn2)O[C@H]1CO	13.8%
C[C@@H]1CN([C@@H](C)CO)C(=O)c2cc(C#CCc3ccccc3)cnc2O[C@@H]1CN(C)C(=O)C1CCOCC1	95.4% (active)
CCCCCCCCCCCCN1[C@@H](CC(C)=O)c2cc(F)cc(F)c2S1(=O)=O	37.7% (active)
Cc1cc(C)cc(NC(=O)NC2CCN(CC(=O)Nc3cccc(Cl)c3C)CC2)c1	-4.01%
CCOC(=O)C1(Cc2ccccc2C)CCCN(C(=O)CCc2c(C)noc2C)C1 (configuration not stated)	49.6% (active)
OC[C@H]1[C@H](c2ccc(-c3cccnc3)cc2)[C@H]2CN(Cc3ccccn3)CCCCN21	3.13%
C[C@@H]1CN([C@@H](C)CO)C(=O)c2cc(-c3ccccc3F)cnc2O[C@H]1CN(C)C(=O)C1CC1	-2.29%
Cc1ccc(S(=O)(=O)N(CCc2ccccc2)c2ccc3c(c2)C2CC3CCN2C(=O)OCc2ccccc2)cc1 (configuration not stated)	-3.72%
CCO[C@@H]1OC(C(=O)NCc2nc3ccccc3[nH]2)=C[C@H](C2CCCCC2)[C@H]1CCCO	5.22%
COc1ccc(NC(=O)c2cn(-c3ccccc3)nc2SC)cc1	30.9% (active)
CC(=O)C1=C(C)N(Cc2ccccc2)C(=S)NC1c1cccc(Br)c1 (configuration not stated)	-5.19%
CC(=O)N1[C@H](CO)[C@@H](c2ccccc2)[C@@H]1CN(CC(C)C)C(=O)c1ccccn1	-9.41%
C[C@@H]1CN([C@H](C)CO)C(=O)Cc2cc(NC(=O)Nc3ccccc3)ccc2O[C@@H]1CN(C)Cc1ccc(C(F)(F)F)cc1	-6.47%
